The compounds below were run on Vero E6 infected with SARS-CoV-2 (assay: morphology score (similarity to uninfected cells); higher = more like uninfected cells). Conditions: 24 h.

| Structure (SMILES) | morphology score |
| --- | --- |
| COc1ccccc1N1CCN(CCCCNC(=O)c2ccc3ccccc3c2)CC1 (10 µM) | -0.00528 |
| O=C(NCCCNc1nc(Nc2cccc(NC(=O)N3CCCC3)c2)ncc1I)c1cccs1 (0.833333 µM) | 0.0981 |
| Cc1cc(Oc2ccc3nc(COc4ccc(CC5SC(=O)NC5=O)cc4)n(C)c3c2)cc(C)c1N (stereo not given) [efatutazone] (10 µM) | 0.36 |
| CN1CCN(c2ccc3nc(-c4c(N)c5c(F)cccc5[nH]c4=O)[nH]c3c2)CC1 [dovitinib] (10 µM) | -0.00197 |
| O=C(O)c1cc(O)c(O)c(O)c1 [gallic-acid] (10 µM) | -0.19 |
| C/C=C(/C)C(=O)O[C@H]1[C@H](OC(C)=O)[C@@]2(CO)C(CC1(C)C)C1=CCC3[C@@]4(C)CCC(O[C@@H]5O[C@H](C(=O)O)[C@@H](O[C@@H]6O[C@H](CO)[C@@H](O)[C@H](O)[C@H]6O)[C@H](O)[C@H]5O[C@@H]5O[C@H](CO)[C@@H](O)[C@H](O)[C@H]5O)[C@](C)(CO)C4CC[C@@]3(C)[C@]1(C)C[C@H]2O.C/C=C(\C)C(=O)O[C@H]1[C@H](OC(C)=O)[C@@]2(CO)C(CC1(C)C)C1=CCC3[C@@]4(C)CCC(O[C@@H]5O[C@H](C(=O)O)[C@@H](O[C@@H]6O[C@H](CO)[C@@H](O)[C@H](O)[C@H]6O)[C@H](O)[C@H]5O[C@@H]5O[C@H](CO)[C@@H](O)[C@H](O)[C@H]5O)[C@](C)(CO)C4CC[C@@]3(C)[C@]1(C)C[C@H]2O (stereo not given in full) [escin] (0.833333 µM) | -0.0809 |
| Cc1cc(C(N)=O)ccc1-n1c(CCC(=O)O)ccc1-c1ccc(-n2ccnc2)cc1 (10 µM) | 0.066 |
| Cn1cc(-c2ccc(F)c(C(F)(F)F)c2)nc1C1CCN(c2ncnc3[nH]ncc23)CC1 (10 µM) | 0.119 |
| CS(=O)(=O)N(Cc1ccco1)C[C@@H](O)Cn1c2ccccc2c2ccccc21 (10 µM) | 0.000274 |
| OCCN1CCN(CC/C=C2/c3ccccc3Sc3ccc(Cl)cc32)CC1 [zuclopenthixol] (0.833333 µM) | 0.0109 |
| Cn1nnnc1SCC1=C(C(=O)O)N2C(=O)[C@@H](NC(=O)[C@H](OC=O)c3ccccc3)[C@H]2SC1 [cefamandole-nafate] (10 µM) | 0.0598 |
| COc1ccc(Br)cc1S(=O)(=O)NC(=O)/C=C/c1ccccc1Cc1ccc2ccccc2c1 (10 µM) | 0.19 |
| CN1CCN(C(=O)c2cc3cc(Cl)ccc3[nH]2)CC1 (10 µM) | -0.00911 |
| CCNCCS(=O)(=O)NC[C@@]1(c2ccccc2)SC(NC(=O)C(C)(C)C)=NN1C(=O)C(C)(C)C [litronesib] (10 µM) | -0.218 |
| CCCN1CCO[C@@H]2c3cc(O)ccc3OC[C@H]21 (10 µM) | 0.173 |
| CCCCCS(=O)(=O)CCCCCCCCCCn1c(-c2ccc(O)cc2)c(C)c2cc(O)ccc21 (0.833333 µM) | 0.00616 |
| O=C(NCCCCN1CCN(c2cccc(Cl)c2Cl)CC1)c1ccc2c(c1)Cc1ccccc1-2 (10 µM) | -0.00329 |
| CC(C)[C@H](CO)Nc1nc(Nc2cccc(Cl)c2)c2ncn(C(C)C)c2n1 [purvalanol-A] (0.833333 µM) | -0.028 |
| COc1cc(/C=C(\C#N)C(N)=O)cc(CSc2nc3ccccc3s2)c1O [tyrphostin-AG-825] (10 µM) | -0.108 |
| CCS(=O)(=O)N1CC(CC#N)(n2cc(-c3ncnc4[nH]ccc34)cn2)C1 [baricitinib] (10 µM) | 0.418 |

| Structure (SMILES) | morphology score |
| --- | --- |
| N#Cc1ccc2[nH]cc(CCCCN3CCN(c4ccc5oc(C(N)=O)cc5c4)CC3)c2c1 [vilazodone] (0.833333 µM) | 0.0471 |
| c1ccc(CCNc2nc(-c3ccccc3)cs2)cc1 [fanetizole] (10 µM) | -0.0158 |
| Cc1c(F)cc(C(=O)NC2CC2)cc1-c1c(F)cn2c(C(C)(C)C)nnc2c1F (10 µM) | -0.202 |
| CC(C)(N)c1nc(-c2ccc(OC(F)(F)F)cc2)c[nH]1 (10 µM) | 0.0118 |
| COc1ccc(-c2nc(C(=O)N3CCN(C)CC3)sc2-c2ccc(OC)cc2)cc1 (10 µM) | 0.211 |
| COc1cc(OCc2cccc(-c3ccccc3)c2C)cc(OC)c1CN1CCCC[C@H]1C(=O)O [PD1-PDL-inhibitor-1] (10 µM) | 0.00556 |
| CC(C)(OCc1nn(Cc2ccccc2)c2ccccc12)C(=O)O [bindarit] (10 µM) | 0.132 |
| CN[C@@H]1[C@H](O[C@H]2[C@H](O[C@H]3[C@H](O)[C@@H](O)[C@H](NC(=N)N)[C@@H](O)[C@@H]3NC(=N)N)O[C@@H](C)[C@]2(O)CO)O[C@@H](CO)[C@H](O)[C@H]1O [dihydrostreptomycin] (10 µM) | -0.0119 |
| CCn1c(N)c(C(=O)NC)c(=O)c2ccc(C#C[C@@](C)(O)COC)nc21 (10 µM) | 0.464 |
| CCNC(=O)/C=C/c1cccc(Br)c1 [cinromide] (10 µM) | 0.135 |
| CC(C)C(=O)Nc1ccc([N+](=O)[O-])c(C(F)(F)F)c1 [flutamide] (10 µM) | -0.24 |
| COc1ccc(-c2ccc3ncc4c(c3c2)n(-c2ccc(N3CCNCC3)c(C(F)(F)F)c2)c(=O)n4C)cn1 (0.833333 µM) | 0.115 |
| O=C(NC1CCNCC1)[C@@H]1CC[C@@H]2CN1C(=O)N2OS(=O)(=O)O [relebactam] (10 µM) | 0.0111 |
| O=C(Nc1ccc(C(O)(C(F)(F)F)C(F)(F)F)cc1)c1ccc(C(F)(F)F)cc1 (10 µM) | 0.265 |
| O=C(O)COCCN1CCN(C(c2ccccc2)c2ccc(Cl)cc2)CC1 (stereo not given) [cetirizine] (10 µM) | 0.153 |
| CC1=C(C)C(=O)C(C(CCCCCC(=O)O)c2ccccc2)=C(C)C1=O (stereo not given) [seratrodast] (10 µM) | 0.0459 |
| NC(=O)c1ccc(N(C(N)=O)c2c(F)cccc2F)nc1-c1ccc(F)cc1F (10 µM) | -0.134 |
| N#C/C(=C\c1ccc(O)c(O)c1)C(=O)NCCCCc1ccccc1 (0.833333 µM) | 0.167 |
| CC(C)(C#N)c1cc(Cn2cncn2)cc(C(C)(C)C#N)c1 [anastrozole] (10 µM) | -0.0389 |
| N#Cc1cc(CN2CCC(Nc3ncnc4sc(Cl)cc34)CC2)ccc1F (10 µM) | -0.299 |
